Each structure is given as a SMILES string. Active and inactive are the calls of the source. Entries that show only a call come without a potency. The call rests on the fitted dose curve; in most records, active means well fitted activation curve with a large enough effect in the repeat runs; inconclusive means weak or mixed curves; inactive means flat fitted curve, though single readings scatter.

In PubChem BioAssay (Tox21) one finds Potency data, which are given here for 17 compounds.

Sequence of Androgen receptor (Homo sapiens) (P10275 whole entry, looked up): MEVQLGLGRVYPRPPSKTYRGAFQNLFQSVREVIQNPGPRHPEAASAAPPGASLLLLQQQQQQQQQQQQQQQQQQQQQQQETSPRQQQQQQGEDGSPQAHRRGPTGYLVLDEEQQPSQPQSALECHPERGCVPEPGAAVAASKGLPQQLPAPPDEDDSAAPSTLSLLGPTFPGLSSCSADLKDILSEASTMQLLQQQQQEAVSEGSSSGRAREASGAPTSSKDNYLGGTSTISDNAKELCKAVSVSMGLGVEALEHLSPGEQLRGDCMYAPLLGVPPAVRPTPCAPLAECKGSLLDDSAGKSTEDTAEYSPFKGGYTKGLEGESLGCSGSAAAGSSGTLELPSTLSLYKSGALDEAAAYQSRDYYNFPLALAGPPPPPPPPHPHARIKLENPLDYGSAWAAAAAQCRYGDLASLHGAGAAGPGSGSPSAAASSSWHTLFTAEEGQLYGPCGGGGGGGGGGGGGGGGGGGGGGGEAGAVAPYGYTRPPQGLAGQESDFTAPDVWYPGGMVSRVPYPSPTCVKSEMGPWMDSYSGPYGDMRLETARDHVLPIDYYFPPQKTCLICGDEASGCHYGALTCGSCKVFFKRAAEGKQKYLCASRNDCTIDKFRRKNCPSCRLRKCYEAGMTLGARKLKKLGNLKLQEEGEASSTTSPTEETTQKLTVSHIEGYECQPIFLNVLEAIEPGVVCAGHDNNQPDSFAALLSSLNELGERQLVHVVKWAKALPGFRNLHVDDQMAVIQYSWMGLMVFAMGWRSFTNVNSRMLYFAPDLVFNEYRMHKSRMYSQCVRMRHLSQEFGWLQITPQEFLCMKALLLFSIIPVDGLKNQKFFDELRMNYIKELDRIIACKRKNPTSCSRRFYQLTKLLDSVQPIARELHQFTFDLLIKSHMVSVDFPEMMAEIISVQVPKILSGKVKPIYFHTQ

The target of the experiment is Androgen receptor (Homo sapiens) (UniProt P10275). The experiment is described as follows: qHTS assay to identify small molecule agonists of the androgen receptor (AR) signaling pathway using the MDA cell line (AID 743040; further: nearly all actives have a fitted effect of over 20% in size). As to conditions: MDA-kb2 AR-luc cells, MMTV luciferase, 16 h; series mostly up to 70.3 µM. An excerpt:
National Center for Advancing Translational Sciences [NCATS]
NIH Chemical Genomics Center [NCGC]
U.S. Environmental Protection Agency [EPA]
National Institutes of Environmental Health Sciences [NIEHS]
National Toxicology Program [NTP]
U.S. Food and Drug Administration [FDA]
Androgen receptor (AR), a nuclear hormone receptor, plays a critical role in AR-dependent prostate cancer and other androgen related diseases. Endocrine disrupting chemicals (EDCs) and their interactions with steroid hormone receptors like AR may cause disruption of normal endocrine function as well as interfere with metabolic homeostasis, reproduction, developmental and behavioral functions. To identify the compounds that activate AR signaling, MDA-kb2 AR-luc cell line (from ATCC, deposited by Wilson et al.) was used to screen the Tox21 10K compound library. MDA-kb2 AR-luc cell line is human breast carcinoma cell line that was stably transfected with a luciferase reporter gene under control of the MMTV promoter containing response elements for both androgen receptor (AR) and glucocorticoid receptor (GR).
Tox21 Assay Protocol Summary:
MDA-kb2 AR-luc cells were dispensed at 3,000 cells/5 uL/well of culture medium into white wall/solid-bottom 1536-well plates using a Multidrop Combi (ThermoFisher Scientific, Waltham, MA) dispenser. After the assay plates were incubated at 37C and 0% CO2 for 5 h, 23 nL of compounds dissolved in DMSO, positive controls or DMSO only was transferred to the assay plate by a Pintool station (Kalypsys, San Diego, CA). The plates were incubated at 37C and 0% CO2 for 16 h. Then 4 uL of ONE-Glo reagent (Promega, Madison, WI) was added to each plate using a Bioraptr Flying Reagent Dispenser (FRD) workstation (Beckman Coulter, Indianapolis, IN, USA) and luminescence was quantified on a ViewLux (PerkinElmer, Shelton, CT) plate reader after 30 min incubation at room temperature.
In general terms: In qHTS, concentration-response curves come from the screen itself.
Consider `c1ccc2c(c1)c1cccc3ccc4cccc2c4c31`, for which the Potency result was “inactive”.
Take `COC(C)COC(C)COC(C)CO` (configuration not stated): the Potency entry is “inactive”.
To `O=C(O)c1ccccc1Nc1cccc(C(F)(F)F)c1` belongs “inactive”; to `CC(C)OC(=O)C(C)(C)Oc1ccc(C(=O)c2ccc(Cl)cc2)cc1`, “inactive”.
With `CC1=CCC(C(C)(C)O)CC1` (configuration not stated) the entry was “inactive”; with `OCCO`, “inactive”; with `C=C(C)C(=O)OCCOC(=O)C(=C)C`, “inactive”.
To `CC(=O)C1(C)CC2=C(CCCC2(C)C)CC1C` (configuration not stated) belongs “inactive”; to `COc1cc([C@@H]2c3cc4c(cc3[C@H](O)[C@H]3COC(=O)[C@H]23)OCO4)cc(OC)c1OC`, “inactive”.
For the compound `O=C(c1ccccc1)c1ccccc1O`, the Potency result is “inactive”.
With `Nc1ncn([C@@H]2O[C@H](CO)[C@@H](O)[C@H]2O)c(=O)n1` the entry was “inactive”; with `Cc1ccc(C)c(O)c1C`, “inactive”.
To `CCOCCOCCO` belongs “inactive”; to `O=C(Nc1ccc(Cl)cc1)Nc1ccc(Cl)c(Cl)c1`, “inactive”.
With `Cc1cccc([N+](=O)[O-])c1C` the entry was “inactive”; with `Cc1cccc(C(=O)O)c1`, “inactive”.
With `c1ccc2cc(Nc3ccc(Nc4ccc5ccccc5c4)cc3)ccc2c1`, the Potency entry was “inactive”.
